Screens from PubChem BioAssay.
CDC25B-CDK2 inh: human CDC25B-CDK2/CyclinA binding inhibition. 94,000 compounds, 0.72% hits. z-score (no concentration beside the values). AID 1259370. P30305+P24941. HTRF CDC25B-CDK2/CyclinA binding, anti-His/anti-Flag; stronger effect = higher value; in the data active means z-score above about 3.2
HIV TAR-Tat: HIV-1 TAR-Tat binding disruption; z-score (no concentration beside the values); AID 1259389; HIV-1 TAR RNA, Tat peptide displacement FRET; stronger effect = higher value; 100,000 compounds, 0.6% hits; active means z-score of 3 or more in at least 2 runs
Numbers without * were called inactive; x = no result given. Most compounds without a hit are left out; they make up all but 0.9% or so of the library.

SMILES	CDC25B-CDK2 inh	HIV TAR-Tat
C=CCn1c(N)cc(=O)nc1SCC(=O)Nc1cc(C)ccn1	0.76	1.1
CN1c2ccsc2-c2nc(SCC(=O)c3ccc(Cl)cc3)ncc2S1(=O)=O	-0.86	x
N#CC1=C2SCN(c3ccc(Br)cc3)CN2C(=O)CC1c1cccs1 (stereo not given)	0.05	2.7
CCC(=O)Nc1ccc2nc3c(=O)[nH]c(=O)[nH]c3nc2c1	2.9	-4.7
CCc1ccccc1Nc1nc(-c2sc(N)nc2C)cs1	2.6	-7
CCCOc1ccc(C2C(C(=O)OC3CCCC3)=C(C)NC3=C2C(=O)CCC3)cc1OC (stereo not given)	0.57	0.22
Cc1cc(C(=O)O)ccc1-n1c(C)ccc1C	-1.1	x
O=C(Cn1ncc2c1-c1ccccc1OC2)N1CCCC1	-1.1	x
COc1ccc(-c2nnc3c4ccccc4n(Cc4cccc(OC)c4)cc2-3)cc1	-4.8	3
C=CC[n+]1ccc(/C=C2\Sc3ccccc3N2C)cc1	-3.4	1.6
COC(=O)c1ccc(C2Nc3ccc(OC)cc3C3C=CCC32)cc1 (stereo not given)	-0.39	0.02
COc1cccc(C(=O)Nc2n[nH]c3ccccc23)c1	5.2*	x
CCCN1CCN(S(=O)(=O)c2ccc3[nH]c(=O)ccc3c2)CC1	x	3
CC1(C)C=Cc2c(cc3occ(-c4ccc5c(c4)OCO5)c(=O)c3c2O)O1	x	-1.4
COC(=O)c1c(NC(=O)CN(c2ccccc2)S(=O)(=O)N(C)C)sc2c1CCCC2	-0.12	0
CCc1ccccc1N1CSC2=C(C#N)C(c3cccc(F)c3)CC(=O)N2C1 (stereo not given)	6.3*	-1.2
C=CCSCC=C	x	15*
O=C1c2ccccc2-c2onc3c(N4CCOCC4)cc(Nc4cccc(F)c4)c1c23	0.54	0.23
COc1ccc(Cl)cc1NC(=O)Cn1nc2c(cc1=O)CCC2	-1.3	-1
CCSc1nc2n(n1)C(c1ccccc1OC)C1=C(CCCC1=O)N2 (stereo not given)	-2.4	-1.1
COC(=O)c1cccc(NC(=O)Nc2ccccc2)c1	-2	x
O=c1c(O)cccc2cc(O)c(O)c(O)c12	x	30*
Cc1cc(C)nc(Nc2nc(-c3ccc(O)c(O)c3)cs2)n1	1.1	29*
Fc1ccccc1-c1nc(-c2ccccn2)no1	-1.2	x
CCOc1ccc(S(=O)(=O)NCc2ccc3c(c2)OCO3)c2ccccc12	-1.4	0.69
SMILES	CDC25B-CDK2 inh	HIV TAR-Tat
Cc1nc(-c2ccccc2)sc1-c1ccc(SCC(=O)Nc2nccs2)nn1	x	1.5
COc1cccc(C2CC(=O)N3CN(c4ccc(Br)cc4)CSC3=C2C#N)c1OC (stereo not given)	5.9*	-3.1
CC(C)Nc1cc(N2CCN(C(=O)c3ccco3)CC2)c2noc3c2c1C(=O)c1ccccc1-3	0.59	5.6*
CC(CC(=O)NCc1ccco1)CC1=NS(=O)(=O)c2ccccc2N1 (stereo not given)	x	9.5*
O=C(Nc1ccc(-c2nc3ccccc3o2)cc1)c1nc(-n2cnnc2)ccc1Br	x	7.2*
COc1cc(C2C(C#N)=C(N)Oc3cc(O)ccc32)ccc1OCc1ccccc1F (stereo not given)	-0.01	-0.71
O=C1c2ccccc2-c2onc3c(N4CCCC4)cc(NCCO)c1c23	-1.1	-5.9
CCc1nn2c(=O)cc(COc3ccc(C)c(C)c3)nc2s1	-1.5	0.78
COc1ccc(C2CC(=O)Nc3nc(SCc4ccccc4)[nH]c(=O)c32)cc1Br (stereo not given)	-0.72	0.73
CC1CCCN(c2cc(NC(C)C)c3c4c(onc24)-c2ccccc2C3=O)C1 (stereo not given)	-0.58	0.41
COCc1nnc(NC(=O)Cn2cnc3c2c(=O)n(C)c(=O)n3C)s1	-1.5	x
c1ccc(-c2c3ssnc-3c3ccccc23)cc1	17*	x
O=c1c2ccccc2nc2n1CCN2CCOc1ccc(Cl)cc1	0.16	2
Cc1cccnc1NC(=O)C1CC(=O)OC12CCCCC2 (stereo not given)	14*	1.2
COc1ccc(C2CC(=O)NC(SCC(=O)OCc3ccccc3)=C2C#N)cc1 (stereo not given)	0.01	1.4
Cn1cnc(S(=O)(=O)N2CCN(c3ccc(N4CCOCC4)nn3)CC2)c1	x	0.8
CN(C)CCCNc1cc(N2CCOCC2)c2noc3c2c1C(=O)c1ccccc1-3	-2.6	12*
O=C(Nc1cccc2nsnc12)c1cccc(-n2cnnc2)n1	x	14*
O=C1CC(c2ccccc2Cl)Cc2nc(NCCc3ccccc3)ncc21 (stereo not given)	-2.4	1
CCC(=O)N1CCc2cc(S(=O)(=O)NC(C(=O)NC3CCCC3)C(C)C)ccc21 (stereo not given)	-0.34	x
CN1CCN(CCCNC(=O)C2CCN(c3ccc(-c4cccs4)nn3)CC2)CC1	x	0.16
O=C(CSc1nnc(-c2cccnc2)o1)NC1CCCC1	0.52	4.6*
CCOc1ccc(C2c3c(oc4ccc(C)cc4c3=O)C(=O)N2c2ccccn2)cc1 (stereo not given)	-2.1	-0.55
CCCC1c2ccc(C)n2CCN1C(=O)NCc1ccco1 (stereo not given)	-0.51	-5.1
C[C@H]1c2cccc(O)c2C(O)=C2C(=O)[C@]3(O)C(O)=C(C(N)=O)C(=O)[C@@H](N(C)C)[C@@H]3[C@@H](O)[C@@H]21	-0.66	24*
SMILES	CDC25B-CDK2 inh	HIV TAR-Tat
Clc1cccc(-c2ccc(-c3nn4c(-c5ccco5)nnc4s3)o2)c1	-0.52	17*
Cn1cnnc1Sc1nc2c(c(=O)n(C)c(=O)n2C)n1Cc1cccc(Cl)c1	-0.2	1.3
Clc1ccccc1-n1ncc2c1ncn1nc(-c3ccccc3)nc21	-2.4	6.9*
CCOC(=O)CSc1nc2c(c(=O)n1C1CCOC(C)(C)C1)C1(CCCC1)Cc1ccccc1-2 (stereo not given)	-0.91	x
CCN(CC)CCCNC(=O)c1nn(C)c2c1CS(=O)(=O)c1ccccc1-2	-1.5	6.9*
Cc1ccc(C)n1-c1cc(C(=O)O)cc(C(=O)O)c1	0.35	17*
CC(=O)N1N=C(c2cc(C3CC3)nc3ccccc23)OC1c1ccccc1 (stereo not given)	x	1.6
COc1ccc(-c2noc(-c3ccc(C)c(Cl)c3)n2)cc1OC	-2.6	0.17
CC(=O)Oc1ccc(C2Nc3ccc(C)cc3C3C=CCC32)c(OC(C)=O)c1 (stereo not given)	0.59	-5.2
Cc1c(CCOC(=O)C2C3CC4CC(C3)CC2C4)sc[n+]1CC(=O)c1ccc(Br)cc1 (stereo not given)	9.1*	x
CC(O)CNc1ncnc2c1c(-c1ccccc1)cn2-c1cccc(Cl)c1 (stereo not given)	x	0.07
COC(=O)CN1C(C(=O)c2ccccc2)=C(OC(=O)Cc2ccccc2)c2ccccc2S1(=O)=O	-0.92	0.84
Cc1cccc(C(=O)N2c3ncnn3C3(CCCCC3)[C@@H]3CCCC[C@@H]32)c1	0.37	9.2*
Cc1cccc(S(=O)(=O)NCc2cn3ccccc3n2)c1	-0.59	x
Cc1cccc(-c2nc3sc(C)cc3c(=O)o2)c1	7.6*	1.3
Nc1ccc2nc(SCC(=O)c3ccc(-c4ccccc4)cc3)sc2c1	17*	x
CN1CCc2c(sc3c2C(=O)NC(c2ccc(O)c(O)c2)N3)C1 (stereo not given)	-0.12	13*
C#CCn1c2ccccc2c2nc3ccccc3nc21	x	0.07
O=C(Nc1c2c(nn1-c1cccc(Cl)c1)CS(=O)(=O)C2)c1ccco1	x	0.36
C=CCN[C@H]1CS(=O)(=O)C[C@@H]1S(=O)(=O)c1ccc(OC)cc1	-1.6	2.3
CCN(CC)C(=O)N1CCN(C)CC1	x	2.6
O=C1CC(CSc2nccc(-c3cccnc3)n2)=NN1c1ccc(Cl)cc1	-0.37	x
O=C(O)c1cc(N(Cc2ccccc2O)Cc2cc(O)ccc2O)ccc1O	x	34*
Cc1ccc(NC(=O)N2CCn3c(C)ccc3C2C(C)C)cc1F (stereo not given)	x	0.19
